Inhibition data for seven compounds are collected here from ChEMBL document CHEMBL1961873, “Compounds: GSK PKIS; Assays: Nanosyn kinase panel” (2012).

Test [1] has as its target Glycogen synthase kinase-3 beta (Homo sapiens) (UniProt P49841). To be noted: at 1 µM.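 Also: reported values are mean percent inhibition of GSK3B.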
Test [2] addresses Homeodomain-interacting protein kinase 1 (Homo sapiens) (UniProt Q86Z02). To be noted: at 0.1 µM.
Test [3] shares this target. To be noted: at 1 µM.
Test [4] addresses T1, Homeodomain-interacting protein kinase 4 (Homo sapiens) (UniProt Q8NE63).
T1 sequence (whole entry): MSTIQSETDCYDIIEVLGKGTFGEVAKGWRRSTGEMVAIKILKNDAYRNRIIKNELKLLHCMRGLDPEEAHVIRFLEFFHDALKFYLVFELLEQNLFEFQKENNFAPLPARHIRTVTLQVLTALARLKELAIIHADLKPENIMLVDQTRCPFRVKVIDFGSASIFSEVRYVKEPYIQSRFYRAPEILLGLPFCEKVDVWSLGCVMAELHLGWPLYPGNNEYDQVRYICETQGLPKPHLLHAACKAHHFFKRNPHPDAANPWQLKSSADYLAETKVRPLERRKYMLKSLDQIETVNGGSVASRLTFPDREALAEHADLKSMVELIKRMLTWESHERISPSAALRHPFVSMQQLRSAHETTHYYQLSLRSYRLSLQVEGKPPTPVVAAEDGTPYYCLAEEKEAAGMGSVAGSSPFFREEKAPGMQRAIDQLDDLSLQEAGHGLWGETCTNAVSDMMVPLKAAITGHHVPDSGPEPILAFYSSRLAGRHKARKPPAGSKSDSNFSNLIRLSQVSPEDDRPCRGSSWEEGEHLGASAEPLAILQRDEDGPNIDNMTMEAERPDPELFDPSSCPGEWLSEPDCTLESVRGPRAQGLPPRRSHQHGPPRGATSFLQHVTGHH
To be noted: at 0.1 µM.

Test [5] deals with T1, Homeodomain-interacting protein kinase 4 (Homo sapiens). To be noted: at 1 µM.
The target of test [6] is Mitogen-activated protein kinase 9 (Homo sapiens) (UniProt P45984). To be noted: at 0.1 µM.
Sequence of Mitogen-activated protein kinase 9 (Homo sapiens) (P45984 whole entry, looked up): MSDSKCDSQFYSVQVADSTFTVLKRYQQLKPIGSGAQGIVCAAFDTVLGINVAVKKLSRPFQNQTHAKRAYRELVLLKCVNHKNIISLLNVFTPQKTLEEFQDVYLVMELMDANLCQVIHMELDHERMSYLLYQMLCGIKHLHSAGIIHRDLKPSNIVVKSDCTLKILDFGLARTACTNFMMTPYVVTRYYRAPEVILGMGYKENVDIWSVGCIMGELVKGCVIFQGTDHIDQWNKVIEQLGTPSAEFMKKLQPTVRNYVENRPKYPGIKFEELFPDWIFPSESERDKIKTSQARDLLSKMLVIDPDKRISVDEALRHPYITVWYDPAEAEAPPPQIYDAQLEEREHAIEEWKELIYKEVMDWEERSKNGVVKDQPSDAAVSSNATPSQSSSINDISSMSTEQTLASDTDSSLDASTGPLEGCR
The target is the same in test [7]. The following applies: at 1 µM.
The target of test [8] is Mitogen-activated protein kinase 1 (Homo sapiens) (UniProt P28482). To be noted: at 0.1 µM.
Sequence of Mitogen-activated protein kinase 1 (Homo sapiens) (P28482 whole entry): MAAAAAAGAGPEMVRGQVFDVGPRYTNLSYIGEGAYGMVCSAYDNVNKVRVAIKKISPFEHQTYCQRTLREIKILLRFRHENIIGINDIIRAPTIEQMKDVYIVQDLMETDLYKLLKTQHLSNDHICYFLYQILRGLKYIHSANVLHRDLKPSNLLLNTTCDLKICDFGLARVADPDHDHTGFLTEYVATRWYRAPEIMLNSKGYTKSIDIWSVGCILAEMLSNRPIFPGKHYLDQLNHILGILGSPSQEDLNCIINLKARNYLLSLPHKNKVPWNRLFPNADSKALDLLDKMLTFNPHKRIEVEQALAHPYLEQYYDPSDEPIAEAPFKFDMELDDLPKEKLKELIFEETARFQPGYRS
The target is the same in test [9]. To be noted: at 1 µM.
For test [10], the target named is Mitogen-activated protein kinase 3 (Homo sapiens) (UniProt P27361). The following applies: at 0.1 µM.
Sequence of Mitogen-activated protein kinase 3 (Homo sapiens) (P27361 whole entry): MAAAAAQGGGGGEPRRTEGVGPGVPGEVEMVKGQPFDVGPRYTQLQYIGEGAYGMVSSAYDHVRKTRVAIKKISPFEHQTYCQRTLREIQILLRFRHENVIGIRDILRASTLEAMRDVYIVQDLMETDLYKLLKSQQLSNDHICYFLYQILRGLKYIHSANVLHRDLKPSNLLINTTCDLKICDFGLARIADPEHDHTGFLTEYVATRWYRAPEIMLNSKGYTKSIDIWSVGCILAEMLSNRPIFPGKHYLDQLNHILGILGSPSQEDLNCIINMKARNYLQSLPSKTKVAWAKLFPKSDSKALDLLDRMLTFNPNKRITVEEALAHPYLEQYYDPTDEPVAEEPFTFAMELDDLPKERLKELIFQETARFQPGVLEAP
The target is the same in test [11]. To be noted: at 1 µM.
For test [12], the target named is SRSF protein kinase 3 (Homo sapiens) (UniProt Q9UPE1). The following applies: at 0.1 µM.
Sequence of SRSF protein kinase 3 (Homo sapiens) (Q9UPE1 whole entry): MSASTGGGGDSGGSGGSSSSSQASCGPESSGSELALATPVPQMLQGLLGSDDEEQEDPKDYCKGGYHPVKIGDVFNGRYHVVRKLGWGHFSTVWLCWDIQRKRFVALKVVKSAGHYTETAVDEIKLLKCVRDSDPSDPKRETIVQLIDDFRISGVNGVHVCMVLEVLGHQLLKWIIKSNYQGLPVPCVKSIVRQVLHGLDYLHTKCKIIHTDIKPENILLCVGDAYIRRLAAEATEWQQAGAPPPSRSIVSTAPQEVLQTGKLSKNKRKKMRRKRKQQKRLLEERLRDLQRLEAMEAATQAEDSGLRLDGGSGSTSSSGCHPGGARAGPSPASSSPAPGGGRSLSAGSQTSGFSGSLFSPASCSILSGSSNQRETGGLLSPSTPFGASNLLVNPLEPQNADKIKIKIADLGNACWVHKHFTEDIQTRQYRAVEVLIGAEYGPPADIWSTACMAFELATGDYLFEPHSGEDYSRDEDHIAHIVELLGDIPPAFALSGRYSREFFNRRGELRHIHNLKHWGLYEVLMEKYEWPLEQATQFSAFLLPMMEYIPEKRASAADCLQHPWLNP
Test [13] has the same target. The following applies: at 1 µM.
Test [14] has as its target Mitogen-activated protein kinase 14 (Homo sapiens) (UniProt Q16539). To be noted: at 0.1 µM.
Test [15] has the same target. The following applies: at 1 µM.
For test [16], the target named is Mitogen-activated protein kinase 11 (Homo sapiens) (UniProt Q15759). To be noted: at 0.1 µM.
Sequence of Mitogen-activated protein kinase 11 (Homo sapiens) (Q15759 whole entry): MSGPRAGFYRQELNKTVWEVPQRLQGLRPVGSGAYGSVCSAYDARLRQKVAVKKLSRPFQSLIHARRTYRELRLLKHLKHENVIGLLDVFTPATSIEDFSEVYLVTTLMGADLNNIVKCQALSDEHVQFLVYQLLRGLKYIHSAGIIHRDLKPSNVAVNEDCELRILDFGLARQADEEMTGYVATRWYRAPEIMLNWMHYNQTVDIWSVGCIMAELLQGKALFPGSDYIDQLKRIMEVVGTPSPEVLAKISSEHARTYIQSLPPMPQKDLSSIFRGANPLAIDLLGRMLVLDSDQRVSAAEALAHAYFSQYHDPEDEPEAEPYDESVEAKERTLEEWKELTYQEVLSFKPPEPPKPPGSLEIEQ
Test [17] shares this target. To be noted: at 1 µM.
Test [18] deals with T2, Mitogen-activated protein kinase 13 (Homo sapiens) (UniProt O15264).
T2 sequence (whole entry): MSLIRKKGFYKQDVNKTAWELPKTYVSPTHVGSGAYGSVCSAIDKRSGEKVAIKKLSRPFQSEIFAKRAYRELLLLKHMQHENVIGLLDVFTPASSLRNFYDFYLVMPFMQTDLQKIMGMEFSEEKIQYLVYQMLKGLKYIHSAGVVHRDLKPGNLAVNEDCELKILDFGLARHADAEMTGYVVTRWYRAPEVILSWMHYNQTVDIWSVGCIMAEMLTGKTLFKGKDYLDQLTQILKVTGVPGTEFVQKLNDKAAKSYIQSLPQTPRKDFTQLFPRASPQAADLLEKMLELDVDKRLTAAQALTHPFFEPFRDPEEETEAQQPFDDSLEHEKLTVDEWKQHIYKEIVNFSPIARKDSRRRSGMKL
The following applies: at 0.1 µM.

The target in test [19] is T2, Mitogen-activated protein kinase 13 (Homo sapiens). To be noted: at 1 µM.
The target in test [20] is T3, Mitogen-activated protein kinase 12 (Homo sapiens) (UniProt P53778).
T3 sequence (whole entry): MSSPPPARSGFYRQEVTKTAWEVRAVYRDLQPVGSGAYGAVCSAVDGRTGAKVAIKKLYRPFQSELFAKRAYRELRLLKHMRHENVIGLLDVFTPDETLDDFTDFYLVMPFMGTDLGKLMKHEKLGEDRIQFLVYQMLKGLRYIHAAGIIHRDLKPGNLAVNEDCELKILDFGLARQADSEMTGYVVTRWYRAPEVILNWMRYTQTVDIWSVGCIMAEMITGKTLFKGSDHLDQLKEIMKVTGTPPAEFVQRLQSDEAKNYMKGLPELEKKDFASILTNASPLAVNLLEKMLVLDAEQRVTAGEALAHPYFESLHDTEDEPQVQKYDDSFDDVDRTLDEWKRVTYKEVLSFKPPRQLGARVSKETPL
The following applies: at 0.1 µM.

Sequence of Glycogen synthase kinase-3 beta (Homo sapiens) (P49841 whole entry, looked up): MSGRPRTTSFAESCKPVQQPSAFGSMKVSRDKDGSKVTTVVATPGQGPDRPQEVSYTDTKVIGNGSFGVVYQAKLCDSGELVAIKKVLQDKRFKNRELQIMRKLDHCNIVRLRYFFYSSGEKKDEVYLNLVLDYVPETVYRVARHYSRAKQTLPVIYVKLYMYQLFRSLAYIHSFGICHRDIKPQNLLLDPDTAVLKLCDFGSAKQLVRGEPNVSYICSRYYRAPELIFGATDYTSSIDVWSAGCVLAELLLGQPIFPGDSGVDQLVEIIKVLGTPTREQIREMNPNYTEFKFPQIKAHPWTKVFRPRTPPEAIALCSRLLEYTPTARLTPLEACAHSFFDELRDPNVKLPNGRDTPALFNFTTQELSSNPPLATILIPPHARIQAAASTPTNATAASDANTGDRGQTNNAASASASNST
Sequence of Mitogen-activated protein kinase 14 (Homo sapiens) (Q16539 whole entry): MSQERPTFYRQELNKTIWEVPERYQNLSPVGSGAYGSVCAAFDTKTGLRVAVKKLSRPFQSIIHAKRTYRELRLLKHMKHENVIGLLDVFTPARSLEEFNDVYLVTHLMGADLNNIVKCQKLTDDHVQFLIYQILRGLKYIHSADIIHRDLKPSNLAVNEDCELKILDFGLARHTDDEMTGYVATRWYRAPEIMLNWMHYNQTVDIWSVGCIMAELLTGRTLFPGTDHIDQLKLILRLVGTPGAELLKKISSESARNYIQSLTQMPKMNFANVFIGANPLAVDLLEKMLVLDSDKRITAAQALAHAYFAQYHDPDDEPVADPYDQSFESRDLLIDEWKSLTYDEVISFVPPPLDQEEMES
Sequence of Homeodomain-interacting protein kinase 1 (Homo sapiens) (Q86Z02 whole entry, looked up): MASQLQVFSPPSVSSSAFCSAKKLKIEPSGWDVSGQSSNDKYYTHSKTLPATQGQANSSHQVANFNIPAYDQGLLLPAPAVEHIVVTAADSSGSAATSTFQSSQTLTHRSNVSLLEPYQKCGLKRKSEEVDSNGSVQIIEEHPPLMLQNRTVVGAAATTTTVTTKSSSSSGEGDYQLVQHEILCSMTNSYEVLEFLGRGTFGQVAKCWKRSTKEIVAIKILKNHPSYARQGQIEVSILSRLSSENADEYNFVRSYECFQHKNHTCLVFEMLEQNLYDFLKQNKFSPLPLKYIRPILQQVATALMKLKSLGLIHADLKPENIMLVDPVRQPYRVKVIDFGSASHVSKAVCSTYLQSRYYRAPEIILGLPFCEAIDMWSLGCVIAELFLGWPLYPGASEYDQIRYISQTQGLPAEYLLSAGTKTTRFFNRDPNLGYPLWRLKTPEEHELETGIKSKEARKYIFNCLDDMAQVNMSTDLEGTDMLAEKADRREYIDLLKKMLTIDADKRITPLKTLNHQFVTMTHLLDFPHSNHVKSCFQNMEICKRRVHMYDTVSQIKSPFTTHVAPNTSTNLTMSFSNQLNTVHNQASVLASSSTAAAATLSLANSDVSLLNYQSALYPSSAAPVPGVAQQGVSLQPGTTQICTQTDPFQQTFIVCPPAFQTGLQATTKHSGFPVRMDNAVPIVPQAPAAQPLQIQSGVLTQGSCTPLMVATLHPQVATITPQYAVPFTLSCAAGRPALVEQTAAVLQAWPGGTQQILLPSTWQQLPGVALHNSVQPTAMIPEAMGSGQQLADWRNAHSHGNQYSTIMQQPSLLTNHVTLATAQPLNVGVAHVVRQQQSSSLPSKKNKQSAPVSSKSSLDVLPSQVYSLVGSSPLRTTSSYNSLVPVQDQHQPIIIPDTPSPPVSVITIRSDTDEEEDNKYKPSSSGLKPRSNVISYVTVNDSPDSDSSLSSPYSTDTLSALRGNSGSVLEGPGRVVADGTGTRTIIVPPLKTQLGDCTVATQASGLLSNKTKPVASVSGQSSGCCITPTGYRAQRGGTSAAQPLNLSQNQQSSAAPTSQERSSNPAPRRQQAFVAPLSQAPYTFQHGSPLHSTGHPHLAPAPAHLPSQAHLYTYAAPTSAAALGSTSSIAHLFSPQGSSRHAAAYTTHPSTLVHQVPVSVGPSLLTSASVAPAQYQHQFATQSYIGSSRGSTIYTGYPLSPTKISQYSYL

In the case of `CCS(=O)(=O)c1ccc(OC)c(Nc2ncc(-c3ccccc3Cl)o2)c1`, the inhibition in [1] worked out at 1.12%; in [2] it was 1.24%; in [3], 9.06%; in test [4] it was 8.83%; in [5] it was 47.5%; in test [6] it was 1.42%. Besides, the inhibition was 1.23% in test [7]; 0.66% in [8]; 0.84% in [9]; 1.66% in [10]; 0.91% in test [11]; 0.64% in test [12]. Moreover, the inhibition in test [13] was 3.28%; in test [14], 7.68%; in test [15], 12.2%; in [16] it was 2.55%; in test [17], 5.3%; in [18], 1.24%. For the same compound, the inhibition was found to be 1.41% in [19] and 5.31% in [20].

With `NS(=O)(=O)c1ccc(N/N=C2\C(=O)Nc3ccc(-c4cnco4)cc32)cc1`, the inhibition in test [1] is 65.2%; in test [2], -2.16%; in [3], 25.2%; in test [4], 3.05%; in [5] it was 15.6%; in [6] it was 0.65%. Further, the inhibition in test [7] was 2.38%; in [8], 3.21%; in test [9], 7.04%; in [10], 2.36%; in test [11] it was 3.04%; in test [12], -2.14%. Further, the inhibition was -0.18% in test [13]; 2.88% in [14]; 2.83% in test [15]; 0.43% in [16]; 2.84% in test [17]; 2.15% in test [18]. The figures for the inhibition in [19] and in test [20] were 2.61% and 2.22%, respectively.

Take `COc1cc(N2CCN(C(C)C)CC2)ccc1Nc1nc(Nc2ccc(F)cc2C(=O)NC[C@@H](O)CO)c2cc[nH]c2n1`: the inhibition was -0.58% in test [1]; 9.42% in [2]; 46.1% in test [3]; 32.3% in [4]; 69.8% in test [5]; 14.9% in test [6]. The inhibition was 57.4% in [7]; 0.55% in [8]; 7.31% in [9]; 6.47% in test [10]; 5.1% in test [11]; -4.86% in [12]. The inhibition in test [13] was 2.68%; in test [14] it was 2.09%; in [15], 9.88%; in [16], 4.89%; in [17], 6.16%; in [18] it was -0.21%. The values for the inhibition in test [19] and in test [20] were 4.89% and -2.16%, respectively.

Take `CCc1cccc(CC)c1/C=C/c1cncc(C(=O)NC)c1`: the inhibition in test [1] turned out to be 7.96%; in test [2] it was 1.64%; in test [3] it was 7.03%; in [4], 1.04%; in test [5] it was 4.82%; in test [6] it was 4.45%. Moreover, the inhibition in test [7] is 7.37%; in [8], 1.29%; in test [9], 1%; in test [10], 2.05%; in test [11] it was 1.29%; in [12] it was 1.81%. Further, the inhibition in [13] is 0.49%; in test [14], 3.92%; in test [15] it was 8.94%; in test [16] it was 4.41%; in [17], 4.99%; in test [18] it was -0.46%. In addition, the results for the inhibition in test [19] and in test [20] were 4.25% and -2.91%, respectively.

On to `NS(=O)(=O)c1ccc(Nc2cc(-c3ccc(O)c(F)c3)n[nH]2)cc1`, for which the inhibition was 38% in [1]; 0.97% in [2]; 16.1% in test [3]; 1.96% in test [4]; 10.4% in [5]; -1.59% in test [6]. For the same compound, the inhibition was 2.43% in test [7]; -4.87% in [9]; -1.57% in test [10]; -1.26% in test [11]; -1.38% in [12]; 0.03% in [13]. The inhibition in test [14] was -1.03%; in test [15] it was -2.41%; in test [16], -1.5%; in [17] it was 6.83%; in [18], -6.82%; in test [19], -4.19%. In addition, the inhibition in [20] is -2.85%.

For the compound `Cc1ccc(NC(=O)c2ccoc2)cc1-c1ccc(C(=O)NCC2CC2)cc1`, the inhibition in test [1] is -0.68%; in test [2] it was -3.48%; in [3], 0.37%; in test [4], 0.84%; in test [5] it was 0.22%; in test [6] it was 3.16%. Besides, the inhibition in [7] is 2.57%; in test [8], 3.2%; in [9], 3.37%; in test [10], 2.67%; in [11] it was 2.32%; in test [12], -2.54%. The inhibition in test [13] is -1.92%; in test [16], 27.8%; in [17] it was 61.2%; in test [18], 2.82%; in [19] it was 0.81%; in [20], 2.37%.

As for `O=C(Nc1n[nH]c2cc(-c3ccccc3)ccc12)C1CC1`, the inhibition in [2] is 0.47%; in [3] it was 0.72%; in [4], 1.87%; in [5] it was 3.44%; in [6], 6.25%; in [7] it was 7.19%. Also, the inhibition was 2.48% in test [8]; 6.01% in test [9]; 4.31% in test [10]; 4.97% in [11]; -0.47% in test [12]; -0.2% in test [13]. The inhibition in [14] was determined as 4.83%; in test [15], 11.2%; in test [16], 4.66%; in test [17], 6.34%; in test [18], 3.31%; in [19], 5.86%. The inhibition in test [20] was found to be 6.09%.

Usually inhibition stands for the drop in the measured response relative to a control, in per cent.
